Screening results: PubChem BioAssay, National Center for Advancing Translational Sciences (NCATS)
The list is not random: actives were taken first. Their share in the collection is about 7.5%.
Luc counter: Counterscreen for Luciferase (Kinase-Glo TM) Inhibition | Luciferin 4-monooxygenase (Photuris pensylvanica), Q27757 | Kinase-Glo luciferase, ATP luminescence, 8 min | Potency, µM (titrated, usually from 38.3 µM), for the others: top-dose activity change, negative = inhibition, hits mostly inhibitors | actives 0.28% (n = 200,000); note: % is set by controls: 0 for no effect and ±100 for the full control effect; nearly all actives have a fitted effect of over 60% in size
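Compounds were added to a substrate mix at pH 7.2 (50 mM imidazole, 10 uM ATP, within the enzyme's linear range), followed by Kinase-Glo detection reagent; luminescence was measured after 8 minutes at ambient temperature.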
Rab9 prom act: qHTS Assay for Rab9 Promoter Activators; Huh7 Rab9 promoter-luciferase reporter, luminescence, 24 h; Potency, µM (top dose mostly 9.22 µM), for the others: at the top dose activation, negative = inhibition, most hits filed as activators; actives 2.8% (n = 320,000); AID 485297, 2010; note: % of control where 0% means no effect; nearly all actives have a fitted effect of over 60% in size
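Huh7 cells stably carrying Rab9 promoter–luciferase reporter, plated 1500 cells/well, compound added after 2 h and incubated 24 h at 37 °C; luciferase luminescence then read after 10 min with detection reagent.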
NPC1 prom act: qHTS Assay for NPC1 Promoter Activators; actives 2.4% (n = 320,000); Huh7 NPC1 promoter luciferase reporter, 24 h; AID 485313, 2010; Potency, µM (titrated, usually from 9.22 µM), without a hit: top-dose activation, most hits filed as activators; note: % of control where 0% means no effect; nearly all actives have a fitted effect of over 60% in size
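Compounds in DMSO were transferred onto Huh7 NPC1-luciferase reporter cells pre-incubated 2 h; after 24 h at 37 °C, Amplite reagent was dispensed and luminescence recorded 10 min later.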
FLuc modulator: qHTS profiling assay for firefly luciferase inhibitor/activator using purifed enzyme and Km concentrations of substrates (counterscreen for miR-21 project); Luciferin 4-monooxygenase (Photinus pyralis), P08659; AID 588342, 2011; purified FLuc, Km substrates, luminescence inhibition; Potency, µM (top dose mostly 57.5 µM), inactives show top-dose activity change, negative = inhibition, usual class: inhibitors; actives 6.9% (n = 360,000);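 note: plate controls were vehicle for no effect and reference inhibitor for full effect; nearly all actives have a fitted effect of over 55% in size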
Target sequence (P08659 whole entry, looked up): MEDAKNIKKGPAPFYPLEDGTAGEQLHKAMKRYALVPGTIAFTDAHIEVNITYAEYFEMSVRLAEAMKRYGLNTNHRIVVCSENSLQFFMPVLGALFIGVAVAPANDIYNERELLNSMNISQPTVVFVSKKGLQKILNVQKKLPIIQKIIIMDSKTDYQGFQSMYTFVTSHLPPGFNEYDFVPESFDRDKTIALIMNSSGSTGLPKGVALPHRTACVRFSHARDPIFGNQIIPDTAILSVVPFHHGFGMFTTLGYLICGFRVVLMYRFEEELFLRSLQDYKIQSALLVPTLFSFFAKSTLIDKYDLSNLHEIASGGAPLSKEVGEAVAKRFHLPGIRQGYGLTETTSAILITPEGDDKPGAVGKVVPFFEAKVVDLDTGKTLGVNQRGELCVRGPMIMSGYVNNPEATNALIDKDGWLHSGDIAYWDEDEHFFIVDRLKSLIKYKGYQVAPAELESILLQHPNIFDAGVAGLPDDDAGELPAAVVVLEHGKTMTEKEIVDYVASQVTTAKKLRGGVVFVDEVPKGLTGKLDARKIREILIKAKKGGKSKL
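Biochemical qHTS of compounds, final roughly 60 µM downward over six points, against 10 nM purified firefly luciferase using Km concentrations of substrates (10 uM D-luciferin, 10 uM ATP) in Tris acetate pH 7.5 buffer; luminescence output.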
SMN2 splice enh: qHTS Assay for Enhancers of SMN2 Splice Variant Expression; Potency, µM (doses to about 46.1 µM), for the others: at the top dose activity change, positive = activation, actives largely listed as activators; HEK293 SMN2-luciferase splicing reporter, luminescence, 30-36 h; AID 1458, 2008; actives 2.8% (n = 210,000); note: % of control where 0% means no effect; nearly all actives have a fitted effect of over 55% in size
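HEK293 cells carry an SMN2 minigene-luciferase reporter in which exon 7 inclusion puts luciferase in frame. Cells were seeded at 2000 cells/well, attached for 10-12 hours, then exposed to compounds for 30-36 hours at 37C before ONE-Glo luminescence.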
ELG1 genotoxic: qHTS screen for small molecules that induce genotoxicity in human embryonic kidney (HEK293T) cells expressing luciferase-tagged ELG1 | HEK293T ELG1-luciferase reporter, luminescence, 16 h | AID 504466, 2011 | actives 1.3% (n = 330,000) | Potency, µM (doses to about 46 µM), for inactives: at the highest dose activity change, positive = activation, hits mostly activators; note: % of control where 0% means no effect; nearly all actives have a fitted effect of over 60% in size
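ELG1-luciferase HEK293T cells, 2,000/well; compound pinned in; 16 hr, 37 °C, 5% CO2; ONE-Glo, 30 min RT; luminescence on CCD imager.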
Starred values were filed as active, the others as inactive; u = inconclusive; x = no result given; [ ] = another dose, or the depositor's remark. Calls come from the whole dose curve; as a rule, active = well fitted curve in the direction sought with a large enough effect; inconclusive = small, poorly fitted or top-dose-only effect, or another doubt; inactive = no such curve, though single readings can be large; an effect the other way counts as inactive or inconclusive. Potency is the fitted concentration of half-maximal effect.

SMILES | Luc counter | Rab9 prom act | NPC1 prom act | FLuc modulator | SMN2 splice enh | ELG1 genotoxic
O=C(O)/C=C/c1cnn(-c2ccccc2)c1 | -9% | 0.45µM* | u | 1.5µM* | 2µM* | -4%
Cc1ccc2cc3cc(C(=O)Nc4ccc(F)cc4Cl)oc3nc2c1 | x | x | x | -1% | x | x
CC(C)(C)NC(=O)c1cc(-c2ccc3c(c2)OCO3)nc2ccccc12 | x | -5% | 20% | 17µM* | x | 1%
O=C(Nc1nc2ccc(S(=O)(=O)N3CCCC3)cc2s1)c1cccs1 | -2% | 20% | -6% | u | 11% | 1%
CC(=O)c1c(C)[nH]c(C(=O)Nc2nc(-c3ccc(Cl)cc3)cs2)c1C | 0% | -3% | -2% | -7% | -45% | -13%
N#C/C(=C\c1ccc(OCc2ccc(C(=O)O)cc2)cc1)C(=O)NCc1ccccc1 | x | 6% | -2% | -3% | x | 3%
CNc1nnc(-c2cc3ccccc3oc2=O)s1 | u | 1.4µM* | 1.4µM* | 4.8µM* | 13µM* | 18µM*
O=C(NC1CCCC1)c1cccc(S(=O)(=O)N2CCCC2)c1 | x | 1% | 0% | -1% | x | 3%
Cc1ccc(NC(=O)NNC(=O)Cn2nc(-c3ccccc3)c(-c3ccccc3)c(C#N)c2=O)cc1 | -2% | -13% | -27% | 0% | 6% | -6%
COc1ccc(Nc2nnc(-c3ccc(C)c(S(=O)(=O)NCc4nc5ccccc5[nH]4)c3)c3ccccc23)cc1 | x | x | x | u | 0% | x
O=C1C(Cl)=C(N2CCOCC2)C(=O)N1CCc1ccccc1 | -2% | u | 13% | 19µM* | 13µM* | u
N#CCCCSc1ncccc1-c1nc2ccccc2[nH]1 | -1% | u | u | u | -7% | 15%
COc1ccc(/C=C/C(=O)C23CC4CC(CC(C4)C2)C3)cc1CN1CCOCC1 | 0% | -2% | 0% | 7% | -56% | -10%
CC(C)(C)c1ccc(C(=O)Nc2onc3c2CCCC3)cc1 | x | x | x | 0.34µM* | 11µM* | x
Cc1ccc(C(=O)N2CCN(S(=O)(=O)N3CCCCC3)CC2)cc1 | x | 0% | -1% | 2% | x | 0%
Cn1nc(C(=O)OCC(=O)Nc2ccccc2[N+](=O)[O-])c2ccccc2c1=O | x | 1% | 3% | 7% | x | 2%
C=CCOc1cccc(C(=O)/C=C2/C(=O)Nc3ccccc32)c1 | x | -4% | -6% | 7.6µM* | x | 18%
CCOC(=O)c1c(CSc2ccccc2)n(C)c2ccc(O)cc12 | x | 0% | -2% | -1% | x | -1%
Cc1cc(C(=O)N/N=C/c2ccc(O)c(O)c2O)c(C)n1-c1ccccc1 | -7% | -3% | 0% | 11µM* | -38% | -5%
CC(=O)c1cccc(NC(=S)NC(=O)c2cccc(Cl)c2)c1 | -1% | 3.5µM* | u | 21µM* | u | u
Cc1ccc2nc(-c3ccc(Br)o3)oc(=O)c2c1 | -9% | -2% | -2% | 2.4µM* | 27% | 11%
COc1ccc(C2=Nn3c(C)nnc3SC2)cc1 | x | -4% | -4% | 2% | x | u
O=C(O)CC(C(=O)O)N1C(=O)/C(=C/C=C/c2ccco2)SC1=S (stereo not given) | x | 0% | -1% | 12µM* | x | -1%
N/C(Cc1cccs1)=N\OC(=O)COc1ccccc1Cl | 0% | u | 15% | 24µM* | -5% | 23µM*
Cc1ccc(OCCOc2ccc(Cl)cc2Cl)c([N+](=O)[O-])n1 | 0% | 27% | u | 17µM* | -14%[1.84 µM] | u
CC(=O)Nc1nc2ccc(-c3nc4ccccc4o3)cc2s1 | 2% | 4.5µM* | 2.2µM* | 3.4µM* | 5µM* | u
